LASV entry inh = Lassa virus entry inhibition; Potency, µM (titrated, usually from 37.9 µM), hits mostly inhibitors; actives 1.2% (n = 300,000); Lassa virus pseudotype entry inhibition, cell reporter; calls by dose curve; tested in HEK293 cells; also: nearly all actives have a fitted effect of over 50% in size
HCV inh = inhibitors of hepatitis C virus infection; AID 651820; actives 3.4% (n = 340,000); Huh7.5.1 HCVcc-Cre infection, luciferase reporter, 44 h; Potency, µM (highest dose often 41.8 µM), most hits filed as inhibitors
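Seed cells (1,000/well) for 4 h; treat with compound and infect with HCVcc-Cre, moi about 0.5. Incubate 44 h, then detect luciferase activity.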
HCMV inh = blocks human cytomegalovirus replication | HFF cells, HCMV-luciferase reporter, 72 h; stronger effect = lower value | activity change, negative = inhibition, % at 57.5 µM | actives 4.5% (n = 410,000) | AID 1259415; in the data active = activity change below about -60%; inconclusive = no clear call, values can overlap the other calls; inactive = above about -39%
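Compounds were evaluated in HFFs infected with an HCMV luciferase reporter virus (MOI 1 PFU/cell). Luciferase in lysates collected 72 h post infection served as the replication measure.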
FMDV antiviral = foot and mouth disease virus antiviral activity | FMDV antiviral cell-based qHTS | Potency, µM (highest dose often 57.9 µM), hits mostly inhibitors | actives 1.2% (n = 410,000); calls by dose curve; tested in HEK293T cells; also: read-out not given here; nearly all actives have a fitted effect of over 45% in size
Marburg entry inh = Marburg virus entry inhibition | actives 1.8% (n = 300,000) | AID 540276 | Marburg virus pseudotyped entry inhibition, cell reporter | Potency, µM (top dose mostly 37.8 µM), actives largely listed as inhibitors; calls by dose curve; tested in HEK293 cells
G2M arrest HeLa = HeLa G2/M cell cycle arrest induction | shares compounds with Marburg entry inh | actives 60% (n = 25) | AID 2441 | Potency, µM, actives largely listed as inhibitors | HeLa cell cycle G2/M arrest, Hoechst DNA content imaging
WI-38 tox = WI-38 cytotoxicity of perinucleolar compartment inhibitors; shares compounds with Marburg entry inh; WI-38 normal lung fibroblasts, ATPLite luminescence ATP viability, 24 h; Potency, µM (highest dose often 46.1 µM), usual class: inhibitors; 120 tested, under 10 active
PNC inh conf = confirmation of perinucleolar compartment assembly inhibitors; Potency, µM (titrated, usually from 46.1 µM), actives largely listed as inhibitors; shares compounds with Marburg entry inh; actives 50% (n = 120); AID 2730; PC3M PTB-GFP, PNC prevalence imaging, 16 h
PC3M caspase = activates caspase 3/7 in PC3M cells in PNC counter-screen | shares compounds with Marburg entry inh | PC3M-GFP caspase 3/7 activation, luminescence, 24 h | activity change, positive = activation, % at 46.1 µM | 120 tested, under 10 active
Numbers stand for hits; i = inactive; ? = inconclusive; nt = no result given. An excerpt weighted towards active compounds, which were near 7.9% of everything screened. Unless noted, calls follow the shape of the dose curve; as a rule, active = well fitted curve in the direction sought with a large enough effect; inconclusive = small, poorly fitted or top-dose-only effect, or another doubt; inactive = no such curve, though single readings can be large; an effect the other way counts as inactive or inconclusive.

SMILES	LASV entry inh	HCV inh	HCMV inh	FMDV antiviral	Marburg entry inh	WI-38 tox	PNC inh conf	PC3M caspase	others
CC(OC(=O)c1cc2sccc2n1C)C(=O)NCc1cccs1 (stereo not drawn)	i	?	?	nt	?	nt	nt	nt
Cc1oc(-c2ccccc2Cl)nc1CSCC(=O)N1CCCC1	0.651µM	?	-77.6	i	?	i	3.98µM	i
CC(=O)N(C)C1=C(N2CCOCC2)C(=O)c2ccccc2C1=O	0.58µM	0.562µM	nt	2.51µM	1.46µM	?	?	?
Cc1cccc(NC2=C/C(=N/S(=O)(=O)c3cccs3)c3ccccc3C2=O)c1	3.16µM	2.82µM	i	?	?	?	14.1µM	?
CNC(=O)c1ccsc1NC(=O)CCS(=O)(=O)c1ccc(F)cc1	i	i	i	i	?	nt	nt	nt
CC(C)C[C@H]1COc2c(Cl)cccc2S(=O)(=O)N1Cc1ccc(Cl)cc1	i	nt	nt	nt	nt	nt	nt	nt
CN(C)S(=O)(=O)c1ccc2c(c1)/C(=C/c1cc3c([nH]1)CCCC3)C(=O)N2	?	?	i	i	?	nt	nt	nt	G2M arrest HeLa=?
Cc1ccc(CNS(=O)(=O)c2cnc(N)nc2)cc1	i	nt	i	i	nt	nt	nt	nt
Cc1ccc(N2C(=O)C[C@H](Cn3nc(C)cc3C)C2=O)cc1	nt	nt	nt	nt	i	nt	nt	nt
CC(=O)c1ccc(F)c(-c2cc(C)cc3c2OC(CNC(=O)C2CCCCN2C)C3)c1 (stereo not drawn)	nt	nt	nt	i	nt	nt	nt	nt
COc1ccc(NC(c2ccc(F)cc2)c2nnc(-c3ccccc3Cl)o2)cc1Cl (stereo not drawn)	i	nt	i	i	i	nt	nt	nt
Nc1ccc2c(c1)C(=O)C(=O)c1ccccc1-2	?	2.51µM	-98.2	5.62µM	5.62µM	28.2µM	20µM	i
COC(=O)CN1C(=O)CSc2ccc(S(=O)(=O)Nc3cccc(C)c3C)cc21	?	nt	i	i	nt	nt	nt	nt
O=C1C(=O)c2ccc(-c3ccccc3)cc2-c2ccccc21	?	4.47µM	-99.0	14.1µM	5.8µM	?	22.4µM	?
CCCNC(=O)N1[C@@H]2Cn3c(cccc3=O)[C@H]1[C@@H](C(=O)NCC(F)(F)F)[C@@H]2CO	nt	nt	i	nt	nt	nt	nt	nt
Cc1ccc(C(O)(C(=O)NNC(=O)CN2CCN(C)CC2)c2ccc(C)cc2)cc1	i	i	?	i	?	i	i	i
COc1ccc2nc3sc(C(=O)NCCCN4CCc5ccccc5C4)cc3cc2c1	?	10µM	i	i	?	?	i	i
O=C(Nc1ccc2c(c1)OCCO2)c1cccc(Br)c1	i	i	i	i	?	nt	nt	nt
COc1cc(C(CCN2CCOCC2)c2c(OC)cc(OC)c3c(C)cc(=O)oc23)cc(OC)c1OC (stereo not drawn)	nt	i	i	i	nt	nt	nt	nt
CCCCCCCCCCCCCCCCCC(=O)NCC(COP(=O)([O-])OCC[N+](C)(C)C)OCC (stereo not drawn)	?	nt	nt	nt	20µM	nt	nt	nt	G2M arrest HeLa=?
O=C1C(=Cc2cccs2)C(=O)c2ccccc21	i	i	i	i	i	i	i	i
CCCc1nnc(NC(=O)c2cc(=O)c3cc(Cl)ccc3o2)s1	i	nt	i	i	?	nt	nt	nt
Cc1ccc(CCNC(=O)c2ccc(CS(=O)(=O)c3ccc(Br)cc3)o2)cc1	i	nt	i	i	?	nt	nt	nt
Cn1c(=O)c2c(-c3ccccc3)n(-c3cccc(C#N)c3)cc2n(C)c1=O	i	nt	i	i	i	nt	nt	nt
Cc1ccc(C(=O)Nc2ccc3c(c2)OCO3)cc1	?	?	i	i	?	nt	nt	nt
SMILES	LASV entry inh	HCV inh	HCMV inh	FMDV antiviral	Marburg entry inh	WI-38 tox	PNC inh conf	PC3M caspase	others
CCC(=NCc1cc(OC)cc(OC)c1)c1c(O)n(C)c(=O)n(C)c1=O	?	6.31µM	-89.9	?	20.6µM	i	?	i
Nc1cccc(-c2nc3ccc(N)cc3s2)c1	?	?	i	?	11.2µM	28.2µM	5.01µM	i
CNS(=O)(=O)c1cccc(C(=O)Nc2cccc(Cl)c2)c1	i	i	i	i	i	i	?	i
O=C(N/N=C/c1cc2c3c(c1O)CCCN3CCC2)c1ccccc1O	1.3µM	3.16µM	-99.9	i	1.46µM	i	?	i
CCCSc1cc(N2CCN(C)CC2)nc(-c2ccc(OC)cc2)n1	?	14.1µM	i	i	?	i	?	i
O=C(NC(CSCc1ccccc1)C(=O)N/N=C/c1ccc(O)cc1O)c1ccc([N+](=O)[O-])cc1 (stereo not drawn)	9.2µM	10µM	i	i	4.61µM	i	?	i
Cc1cccc(-n2cnc3cc(C(=O)NCC4CCCO4)ccc32)c1 (stereo not drawn)	nt	nt	i	i	nt	nt	nt	nt
O=C(NCC(c1ccco1)S(=O)(=O)c1cccs1)c1ccc(C(F)(F)F)cc1 (stereo not drawn)	i	nt	i	i	nt	nt	nt	nt
CC(=O)c1ccc(-n2c(SCC(=O)c3c[nH]c4ccccc34)nc3ccccc3c2=O)cc1	nt	?	-88.2	i	i	i	i	i
O=C(Nc1cccnc1)c1cccs1	?	?	?	i	?	i	8.91µM	i
CC(=O)/C(C#N)=C1\NC(=O)C(Cc2ccc(C)c(C)c2)S1 (stereo not drawn)	1.3µM	i	-95.4	i	0.411µM	i	7.94µM	i
O=c1[nH]c(=O)n([C@H]2C[C@H](O)[C@@H](CO)O2)cc1Br	i	i	i	i	i	nt	nt	nt	G2M arrest HeLa=?
CN(C)C(=O)COC(=O)c1ccccc1Nc1ccc(SC(F)F)cc1	nt	?	-66.9	i	i	i	15.8µM	i
COc1ccc(/C=C/C(=O)OCC(=O)Nc2ccc(Cl)c(S(=O)(=O)N(C)C)c2)cc1OC	i	i	i	?	i	i	i	i
CCn1cc(C(=O)N2CCN(c3ccccc3F)CC2)c(=O)c2cc(S(=O)(=O)N(C)C3CCCCC3)ccc21	i	nt	i	i	i	nt	nt	nt
CCN1C(=O)c2cccc3c(S(=O)(=O)N(C(=O)c4ccncc4)c4ccc(OC)cc4)ccc1c23	?	?	i	i	?	i	i	i
CCCS(=O)(=O)c1ncc(Cl)c(C(=O)Nc2ccc(S(=O)(=O)Nc3ncccn3)cc2)n1	nt	i	i	i	nt	nt	nt	nt
COc1ccc(-c2nc3cnc(N(C)C)nc3n(C[C@H]3CCCO3)c2=O)cc1	nt	nt	nt	i	nt	nt	nt	nt
COc1cccc(-c2ccc3ncnc(NCCNC(C)=O)c3c2)c1	nt	nt	nt	i	nt	nt	nt	nt
COC(=O)c1ccc(COc2ccc(/C=N/Nc3cccc(C(=O)O)c3)cc2)cc1	nt	i	i	i	nt	nt	nt	nt
Nc1ncnc2c1ncn2CCc1ccccc1	i	i	?	i	?	nt	nt	nt
NNC(=O)C1=NN=C(C23CC4CC(CC(C4)C2)C3)C1	nt	nt	nt	nt	i	nt	nt	nt
